Source: PubChem
Compounds with a hit are over-represented: about 3.1% of the library has one in this group of screens.
KCC2 mod – KCC2 (human) Cl- transport modulation; B-score of Tl+ flux slope (higher = more flux/activation; lower = inhibition) at 10 µM; KCC2 cells, thallium flux FluoZin-2 fluorescence; 2.2% of 190,000 active;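 active means thallium flux slope and its plate-corrected score both differing from the plate sample mean at a set confidence after two filtering rounds, in either direction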;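 further: slope of fluorescence scaled to starting intensity during 10 to 20 s after thallium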
S1P3 antag – blocks the human S1P3 receptor; Q99500; CHO S1P3 NFAT-BLA reporter, FRET fluorescence, antagonist mode; inhibition, % at 4.98 µM; 0.27% of 170,000 active;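 active means inhibition above the plate cutoff, the mean inhibition of test wells on that plate plus 3 SD, cut at about 28% in these data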;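 further: cells challenged with S1P at its EC80 of 0.8 µM; blue over green emission ratio from cleaved BLA substrate after 4 h stimulation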
Target sequence (Q99500 whole entry, looked up): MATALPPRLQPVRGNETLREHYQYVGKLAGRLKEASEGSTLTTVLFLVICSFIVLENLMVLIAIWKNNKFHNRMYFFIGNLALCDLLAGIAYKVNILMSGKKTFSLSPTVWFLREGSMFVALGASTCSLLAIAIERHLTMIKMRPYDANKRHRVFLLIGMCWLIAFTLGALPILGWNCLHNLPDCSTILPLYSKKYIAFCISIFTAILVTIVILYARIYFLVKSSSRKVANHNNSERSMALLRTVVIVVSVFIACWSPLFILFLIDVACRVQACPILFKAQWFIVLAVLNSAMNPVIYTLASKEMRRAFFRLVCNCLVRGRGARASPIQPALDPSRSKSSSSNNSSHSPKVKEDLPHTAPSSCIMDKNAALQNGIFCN
EP2 mod – modulators of human EP2 prostaglandin E2 receptor; P43116; EP2-expressing cells, cAMP HTRF FRET, PGE2 co-stimulation; induction, % at 25 µM; 0.83% of 260,000 active; AID 940;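 active means compounds whose cAMP rise, as percent of the full-agonist control response, exceeds 60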;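 further: rat C6 glioma line stably carrying human EP2 under a CMV promoter; the protocol text gives 20 µM as final concentration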
Target sequence (P43116 whole entry, looked up): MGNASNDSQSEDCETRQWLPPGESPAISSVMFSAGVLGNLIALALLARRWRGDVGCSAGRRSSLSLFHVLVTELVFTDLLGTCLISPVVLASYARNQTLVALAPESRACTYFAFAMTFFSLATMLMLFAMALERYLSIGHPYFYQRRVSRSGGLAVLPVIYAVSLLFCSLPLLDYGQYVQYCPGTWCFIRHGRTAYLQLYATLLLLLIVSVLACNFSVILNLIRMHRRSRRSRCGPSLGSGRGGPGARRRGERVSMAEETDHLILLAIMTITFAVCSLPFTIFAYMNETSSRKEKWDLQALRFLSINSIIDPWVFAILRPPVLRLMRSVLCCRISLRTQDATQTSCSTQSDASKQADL
EP2 antag – blocks the human prostaglandin E2 receptor EP2. P43116. C6 glioma cells expressing human EP2, cAMP TR-FRET; cells stimulated with saturating PGE2. inhibition, % at 25 µM. 0.52% of 260,000 active. AID 1422;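 active means percent inhibition above 40 after rounding to a whole number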;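 further: rat C6 glioma host cells with rolipram phosphodiesterase inhibitor present; the protocol text gives 20 µM as final concentration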
KCC2 secondary – KCC2 (human) modulation, secondary assay. shares compounds with KCC2 mod. HEK293-KCC2, thallium flux, FluoZin2 fluorescence; hits give high values. normalised thallium flux (F/F0 slope) at 10 µM. 15% of 3,700 active;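 active means thallium flux slope above the same plate's solvent-only control mean plus 3 SD; inconclusive means the two replicate wells disagree; inactive means no significant difference from solvent-only control wells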
KCC2 bumet counter – thallium flux persisting under bumetanide in KCC2 cells, counter-screen secondary assay. HEK293-KCC2 + bumetanide/ouabain, thallium flux FluoZin2; hits give high values. AID 1714. normalized thallium flux at 10 µM. 49% of 3,700 active. shares compounds with KCC2 mod;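 active means thallium entry rate above the same plate's blocked-transporter control wells by more than 3 SD; inconclusive means the two repeat wells disagree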;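 further: raw slope of fluorescence over initial fluorescence between 10 and 20 s after thallium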
KCC2 secondary2 – confirmation of human KCC2 transport modulators; shares compounds with KCC2 mod; HEK293-KCC2, thallium flux FluoZin2 fluorescence; actives lie on both sides; F/F0 rise rate, 10–20 s post-thallium; normalized thallium flux at 10 µM; 23% of 3,700 active; AID 1715;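 active means thallium flux slope more than 3 SD above or below the plate's solvent-only control mean, mostly below; inconclusive means the two repeat wells disagreed; inactive means no significant shift from solvent-only controls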
HEK counter1 – parental HEK flux effect, counter-screen; AID 1716; 46% of 3,700 active; thallium flux rate (normalised fluorescence) at 10 µM; shares compounds with KCC2 mod; HEK293 parental cells, thallium flux FluoZin2, ouabain; baseline-ratio fluorescence slope, 10–20 s after thallium;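 active means thallium flux rate significantly above the same plate's solvent-only control wells, beyond their mean plus 3 SD; inconclusive means the two replicate wells gave conflicting results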
KCC2 retest ouab – confirmation of human KCC2 modulators with ouabain. shares compounds with KCC2 mod. HEK293-KCC2, thallium flux FluoZin2 fluorescence; bidirectional: low = inhibitor, high = activator. raw Tl+ flux slope (below DMSO = inhibition, above = activation) at 10 µM. 48% of 3,700 active. AID 1717;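 active means thallium flux slope beyond 3 SD from same-plate DMSO control mean in most replicates, usually higher, sometimes lower; inconclusive means repeat tests gave conflicting results; inactive means no significant difference from controls in most replicates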;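 further: slope of initial-normalized fluorescence between seconds 10 and 20 after thallium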
HEK counter2 – parental HEK flux effect, counter-screen 2. shares compounds with KCC2 mod. HEK293 parental, thallium flux FluoZin-2 fluorescence slope. thallium flux slope at 10 µM. 33% of 3,700 active. AID 1718;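 active means thallium flux slope above the same plate's solvent-control mean plus 3 SD in both duplicate wells; inconclusive means duplicate wells that disagreed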;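 further: run without ouabain in cells lacking the KCC2 cotransporter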
Hits are given with their value; n = inactive; u = inconclusive; x = no result given.

SMILES	KCC2 mod	S1P3 antag	EP2 mod	EP2 antag	KCC2 secondary	KCC2 bumet counter	KCC2 secondary2	HEK counter1	KCC2 retest ouab	HEK counter2
COc1ccccc1N1CCN(CC(O)c2c[nH]c3ccc(C)cc23)CC1 (configuration not stated)	x	x	n	n	x	x	x	x	x	x
CC1=CN2C(=N)/C(=C/c3ccc(C)o3)C(=O)N=C2S1	8.8	n	n	n	n	0.028	n	0.013	n	u
COc1ccc(/C(O)=C2/C(=O)C(=O)N(CCN(C)C)C2c2cccnc2)cc1C (configuration not stated)	n	n	n	n	x	x	x	x	x	x
Cn1c(O)c(N=NC(=S)Nc2ccccc2F)c2cc(S(=O)(=O)N3CCOCC3)ccc21	37	n	n	n	0.016	0.056	n	u	0.044	u
COC(=O)c1ccc(CSc2ncnc3ccccc23)o1	x	n	n	n	x	x	x	x	x	x
CC1CCCC(C)N1C(=O)Cn1c2ccccc2n2c(SCC(=O)NCc3cccs3)nnc12 (configuration not stated)	x	x	n	n	x	x	x	x	x	x
CCC(=O)Nc1cccc(NC(=S)NC(=O)c2ccc(Cl)cc2Cl)c1	n	n	n	n	x	x	x	x	x	x
CC(C)(CC(=O)O)CC(=O)Nc1ccccc1Oc1ccccc1	x	n	n	n	x	x	x	x	x	x
COCCCn1c(=S)[nH]c2sc3c(c2c1=O)CCCS3	53	n	n	45	0.033	0.093	0.049	0.068	0.077	0.029
Cc1cc2nc(C3CCCCN3C(=O)c3oc(CN4CCOCC4)cc3C)[nH]c2cc1C (configuration not stated)	x	x	n	x	x	x	x	x	x	x
CC1CCCC(C)N1c1nnc(NC(=O)c2cc(-c3ccc(Br)cc3)on2)s1 (configuration not stated)	12	x	n	x	n	0.02	n	0.011	u	u
CCOC(=O)C1CCCN(C(=O)c2cc3nc(-c4cccc(OC)c4)cc(C(F)(F)F)n3n2)C1 (configuration not stated)	x	n	n	n	n	n	n	n	n	n
CCOC(=O)c1cccc(NC(=O)CSc2nc3c(c(=O)n(C)c(=O)n3C)n2C)c1	x	x	n	n	x	x	x	x	x	x
Cc1ccc(NC(=S)N=Nc2c(O)n(C)c3ccc(S(=O)(=O)N4CCOCC4)cc23)cc1C	7.4	n	n	n	n	0.013	n	0.032	u	0.018
Cc1cc(NC(=O)CSc2ccc(-c3ccc(F)cc3)nn2)no1	-5.2	n	n	n	n	n	0.025	n	u	n
O=C(O)C1Cc2c([nH]c3ccccc23)C23CCN(CC2)CC(=O)N13 (configuration not stated)	x	x	n	x	x	x	x	x	x	x
COc1cc(NC(=O)CSc2nnnn2-c2cccc(OC)c2)cc(OC)c1	x	x	n	n	x	x	x	x	x	x
CCOc1ccc2[nH]c(=O)c(CN(Cc3cccnc3)C(=O)Nc3ccccc3OC)cc2c1	x	n	n	n	x	x	x	x	x	x
COC(=O)c1ccccc1NC(=S)NC(=O)COc1ccccc1Cl	18.5	x	n	x	0.0228	0.0498	u	0.0119	0.024	0.0158
Cn1cccc1/C=N/NC(=O)c1cccnc1	2.98	x	n	n	n	n	n	n	n	n
CCCN1C(=O)/C(=C/c2ccncc2)SC1=S	n	n	n	n	x	x	x	x	x	x
CN(C)S(=O)(=O)c1ccc(C(=O)Nc2nnc(-c3ccco3)o2)cc1	n	n	n	n	x	x	x	x	x	x
O=C(CSc1ccc(-c2ccccc2)nn1)Nc1ccc2c(c1)OCCO2	-6.2	n	n	n	n	n	0.022	n	0.014	n
O=C(NC1CCCCC1)c1ccc(CN2CCOCC2)cc1	-2.8	x	n	n	n	n	n	n	n	n
C/C(Cl)=C\Cn1c(O)c(N=NC(N)=S)c2cc(Br)ccc21	36	n	n	n	n	0.029	0.054	0.043	0.062	0.03
SMILES	KCC2 mod	S1P3 antag	EP2 mod	EP2 antag	KCC2 secondary	KCC2 bumet counter	KCC2 secondary2	HEK counter1	KCC2 retest ouab	HEK counter2
COc1ccccc1C(NC(=O)c1nccc2ccccc12)c1nccn1C (configuration not stated)	x	x	n	x	x	x	x	x	x	x
Cc1ccc(OCC(=O)NNC(=S)NC(=O)C(C)(C)C)c(Br)c1	49.9	n	n	n	0.0253	0.098	u	0.0683	0.065	0.0243
Cc1scc(C(=O)N/N=C/c2ccc(Cl)s2)c1C	38.6	n	n	n	u	0.0529	0.0433	0.0776	0.0856	0.0238
COc1ccc(NC(=O)CCC2CCCCC2)cc1S(=O)(=O)N1CCCCC1	-3.9	n	n	n	n	n	n	n	n	n
Cn1c(C(=O)NCCN2CCOCC2)cc2c(=O)n(C)c3ccccc3c21	x	n	n	n	x	x	x	x	x	x
CCOC(=O)c1c(-c2cccc([N+](=O)[O-])c2)csc1N	n	n	n	n	x	x	x	x	x	x
CC(=O)Cn1c(N2CCC(Cc3ccccc3)CC2)nc2c1c(=O)[nH]c(=O)n2C	n	n	n	n	x	x	x	x	x	x
Cc1cccc2cc(C(c3nnnn3C(C)(C)C)N3CCc4ccccc4C3)c(=O)[nH]c12 (configuration not stated)	x	x	n	n	x	x	x	x	x	x
Cc1ccc(C2(C(F)(F)F)NC(=O)N3CCCN=C3S2)cc1 (configuration not stated)	3.93	x	n	n	n	n	n	n	n	n
O=C(CSc1ncnc2sc3c(c12)CCCC3)c1ccco1	19	n	n	n	u	0.095	n	u	0.055	u
Cc1ccc(-c2cc(C(=O)O)c3cc(Br)ccc3n2)o1	n	n	n	n	x	x	x	x	x	x
O=C(/C=C/Nc1nccs1)C(F)(F)Cl	8.9	n	n	n	u	0.017	0.038	0.016	u	0.015
O=C(CCN1C(=O)/C(=C/c2ccc3c(c2)OCO3)SC1=S)NCCCN1CCOCC1	x	x	n	n	x	x	x	x	x	x
CC1CCC2(CC1)C(Nc1cccc(Cl)c1)=NC(=S)N2CC#N (configuration not stated)	19	x	n	n	0.0097	0.05	0.055	0.052	0.045	0.041
CC1CCN(S(=O)(=O)c2ccc(S(=O)(=O)N3CCCC(C)C3)cc2)CC1 (configuration not stated)	x	x	n	n	x	x	x	x	x	x
C#Cc1ccc([C@H]2C=C(C(=O)N3CCN(Cc4ccccc4)CC3)O[C@@H](OCC)[C@@H]2CCCO)cc1	n	n	n	n	x	x	x	x	x	x
COc1cccc(OCc2nnc(SCC(=O)N3CCC(C)CC3)n2C)c1	x	x	n	n	x	x	x	x	x	x
Cc1cccc(NC(=S)NNC(=O)COc2ccc(Cl)cc2Cl)c1	6.47	n	n	n	n	0.16	n	0.0284	0.0532	0.013
N#Cc1c(-c2ccccc2)cc(-c2ccccc2)nc1SCC(=O)NCC(=O)O	n	n	n	n	x	x	x	x	x	x
CCN=C1S/C(=C\c2ccc(Sc3ccc(Cl)cc3)o2)C(=O)N1CC	n	x	n	n	x	x	x	x	x	x
O=C(NC(=S)Nc1ccc2oc(=O)ccc2c1)c1cc2ccccc2o1	35	n	n	n	0.016	0.049	n	0.037	u	0.017
